Test results: PubChem BioAssay
A number with no mark means an inactive call. The rule behind the calls is not given here.

Target: Pantothenate synthetase (Mycobacterium tuberculosis (strain ATCC 25618 / H37Rv)) (UniProt P9WIL5)
Assay: Recombinant Mtb pantothenate synthetase (PanC) inhibitors, coupled enzyme, confirmatory (AID 375);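 note: 0% = full reaction with vehicle and 100% = no enzyme background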
Details: coupled enzyme assay; at 10 µM, active compounds read high

Pantothenate synthetase (Mycobacterium tuberculosis (strain ATCC 25618 / H37Rv)), sequence (P9WIL5 whole entry, looked up): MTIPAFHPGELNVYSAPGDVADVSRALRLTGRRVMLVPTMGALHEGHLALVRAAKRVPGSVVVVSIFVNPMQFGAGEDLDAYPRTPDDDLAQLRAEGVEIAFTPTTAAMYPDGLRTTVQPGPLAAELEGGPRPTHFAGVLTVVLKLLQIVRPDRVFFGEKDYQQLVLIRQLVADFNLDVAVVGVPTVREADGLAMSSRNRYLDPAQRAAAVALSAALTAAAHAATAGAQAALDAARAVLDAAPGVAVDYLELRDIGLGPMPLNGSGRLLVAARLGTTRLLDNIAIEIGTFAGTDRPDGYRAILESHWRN

Row | SMILES | inhibition [%]
1 | Cc1cc(C)n2nc3nc(N4CCCCC4)nc(-c4ccco4)c3c2n1 | 25
2 | CCOC(=O)c1cccc(NC(=O)CSc2nc3cccnc3n2C)c1 | 0
3 | O=C(C(Cc1ccccc1)n1cccc1)N1CCCCCC1 (centres undefined) | 8
4 | C[C@@H]1C[C@H](O)c2cc(Cl)ccc2N1 | 8
5 | CCOC(=O)CNC(=O)Nc1nnc(-c2ccc(OCC)cc2)o1 | 5
6 | CC(C)CCNC(=O)CCNS(=O)(=O)c1ccc(Cl)cc1 | 0
7 | COc1ccccc1CNC(=O)C1CCN(S(=O)(=O)N2CCCCC2)CC1 | 0
8 | CCOC(=O)CN(C(=O)CSc1nnc(-c2ccncc2)n1CCCN(C)C)c1ccccc1 | 11
9 | CCN(CC)CCCNS(=O)(=O)c1ccc(OC)cc1 | 3
10 | CC(C)CCn1c(SCC#N)nc2c(sc3ccccc32)c1=O | 2
11 | Cc1cc(C)nc(SCc2nnc(SCc3ccccc3Cl)o2)n1 | 0
12 | COc1ccc(C(O)C(CN2CCOCC2)c2ccccc2)cc1F (centres undefined) | 2
13 | CCOC(=O)C1CCCN(C(=O)c2ccc(CS(=O)(=O)c3ccc(Br)cc3)o2)C1 (centres undefined) | 4
14 | O=C(NCC1CCCO1)C1CC(c2ccc(Cl)c(Cl)c2)=NO1 (centres undefined) | 0
15 | O=C(NCC1CCCO1)c1ccc(C(=O)NCC2CCCO2)cc1 (centres undefined) | 0
16 | CCN1CCN(Cc2ccc(NC(=O)Nc3ccc(SC)cc3)cc2)CC1 | 2
17 | OCC(O)CN1CCN(c2ccccc2)CC1 (centres undefined) | 0
18 | Cc1cc(C)nc(NC2=NCC(=O)N2c2ccc(Cl)cc2)n1 | 0
19 | O=C(Nc1nc2ccc(S(=O)(=O)N3CCCC3)cc2s1)C1CCCO1 (centres undefined) | 0
20 | O=C(CCc1ccc(S(=O)(=O)N2CCOCC2)cc1)NCCc1ccccn1 | 0

Row | SMILES | inhibition [%]
21 | COc1cccc(OC)c1C(=O)Nc1ccc(CN2CCCCC2)cc1 | 0
22 | CCOCCCN(Cc1cc2cc(C)cc(C)c2[nH]c1=O)C(=O)N(CC)CC | 0
23 | COC(=O)c1ccccc1NC(=O)c1ccc(COc2ccccc2)o1 | 0
24 | COC(=O)c1cccc(NC(=O)NC2CCCN2S(=O)(=O)c2ccc(Cl)cc2)c1 (centres undefined) | 16
25 | COc1ccc(COC(=O)c2n[nH]c3ccccc23)cc1F | 0
26 | Cc1ccc(S(=O)(=O)N(C)c2ccc(OCC(=O)OCc3c(C)noc3C)cc2)cc1 | 0
27 | Cc1ccc(NC(=O)CSc2nnc(-c3ccncc3)n2C)cc1C | 0
28 | Cc1cc(NC(=O)c2cc(-c3ccco3)on2)n(-c2ccccc2)n1 | 0
29 | COC(=O)Nc1ccc(NC(C)=O)cc1 | 0
30 | Cc1cc2oc(=O)cc(C)c2c(=O)o1 | 4
31 | COc1ccc(-c2nn(-c3ccccc3)cc2/C=N/n2cnnc2)cc1OC | 9
32 | CN(CC(=O)N1CCN(C2CCCCC2)CC1)S(=O)(=O)c1cccc2nsnc12 | 8
33 | CC1(C)CC(=O)C2=C(C1)NC(=O)CC2c1ccc(N(CCC#N)CCC#N)cc1 (centres undefined) | 9
34 | O=S1(=O)C=CC(Nc2cccc(Cl)c2)C1 (centres undefined) | 0
35 | CC(=O)Nc1cccc(Oc2nc(C)cc(C)c2C#N)c1 | 1
36 | Cc1ccc2cc(CCNC(=O)C(C)C)c(=O)[nH]c2c1C | 3
37 | CCOC(=O)C1=C(N)OC2=C(C(=O)CC(C)(C)C2)C1c1ccoc1 (centres undefined) | 0
38 | Oc1c(Cl)cc(Cl)cc1CNc1ccc(Br)cn1 | 4
39 | CCCCOC(=O)n1c(SCC(=O)N(CC)CC)nc2ccccc21 | 0
